Source: PubChem BioAssay AID651820 (National Center for Advancing Translational Sciences (NCATS), 2012)
Hit rate of the full screen: of about 340,000 compounds, about 12,000 (3.5%) were called active. About 18% were inconclusive and are not listed. This is one part of a sample in which actives are shown more often than they occur. Values without a mark were called inactive. Calls come from the whole dose curve; as a rule, active = well fitted inhibition curve with a large enough effect; inconclusive = small, poorly fitted or top-dose-only effect, or another doubt; inactive = no such curve, though single readings can be large or run the other way.

assay: qHTS Assay for Inhibitors of Hepatitis C Virus (HCV); details: Huh7.5.1 HCVcc-Cre infection, luciferase reporter, 44 h; series mostly up to 41.8 µM; activity change, negative = inhibition: at the top concentration
Summary of the method: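 Antiviral activity was scored by luciferase reporter output from cells infected with HCVcc-Cre (~0.5 moi) in presence of compound, 44 h infection period, cells seeded 1,000/well 4 h prior.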
% is set by controls: 0 for no effect and ±100 for the full control effect; potency is the fitted concentration of half-maximal effect.

SMILES | activity change, negative = inhibition | Potency
CCOC(=O)c1sc(=S)n2c1[nH]c(=O)c1ccc(C(=O)OC)cc12 | -9.87% | –
CC(C)c1cc(C(N)=O)c(NC(=O)c2cccc(COc3ccc(Br)cc3)c2)s1 | – | 10 µM (active)
CCCCCCSc1ccc([C@@H]2[C@H]3C(=O)N(CC)C(=O)[C@H]3[C@]3(C(=O)OC)CCCCN23)cc1 | -3.35% | –
CCN(CC)c1ccc(C(=O)N/N=C/c2ccc(N3CCOCC3)cc2)cc1 | 1.15% | –
CC(=O)N1c2ccc(S(=O)(=O)N3CCCC(C(=O)Nc4cccc(F)c4)C3)cc2CC1C (stereo not drawn) | – | 11.2 µM (active)
Cc1cc(C(F)(F)F)nn1-c1nc(-c2ccco2)cc(C(F)(F)F)n1 | -21.2% | –
O=C(Nc1ccccc1)Nc1ccc(C(F)(F)F)cn1 | -9.65% | –
CC(=O)OC1C2(CC3N4C(=O)C5(CO)SSC4(CC31O)C(=O)N5C)OC(C)C(C)(C)C2=O (stereo not drawn) | – | 0.562 µM (active)
CCOc1ccc(NC(=O)c2ccc(NC(=O)CN3C(=O)C(=O)N(CC(C)C)C3=O)cc2)cc1 | -8.34% | –
Oc1ccc2ccccc2c1N=Nc1nccs1 | – | 8.91 µM (active)
CC(NC(=O)CSc1nc2c(cc1C#N)CN(C)CC2)c1ccccc1 (stereo not drawn) | -20.5% | –
O=C1OC(/C=C/c2ccccc2)=NC/1=C/c1ccco1 | 2.84% | –
COc1ccccc1N(CC(=O)Nc1c(C)n(C)n(-c2ccccc2)c1=O)S(=O)(=O)c1ccccc1 | -1.73% | –
Cc1ccc(NC(=O)COC(=O)CN2CCCCCC2=O)c(C)c1 | 4.62% | –
COc1ccc(S(=O)(=O)Nc2cccc3c2O[C@H](CN(C)S(=O)(=O)c2ccc(OC)cc2)[C@@H](C)CN([C@H](C)CO)C3=O)cc1 | 13.2% | –
CCN(C[C@H]1N[C@@](CC)(C(=O)OC)[C@H]2C(=O)N(Cc3ccccc3)C(=O)[C@@H]12)S(=O)(=O)c1ccccc1 | – | inactive
CSc1ncc(Sc2ccccc2)c(C(=O)O)n1 | 0.988% | –
Cc1ccc(NC(=O)CC(=O)Nc2ccc(C)cc2)cc1 | 3.38% | –
CC[C@]12c3[nH]c4ccc(Cl)cc4c3CCN1C(=O)[C@@H](CC(=O)NCCCOC)C[C@@H]2C(=O)N1CCN(C(=O)C2CC2)CC1 | -19.7% | –
Cc1nn(-c2ccc(F)cc2)c(Cl)c1/C=C(/CCC(=O)O)c1nc2ccccc2s1 | 22.1% | –
O=C(N/N=C/c1c(Cl)[nH]c2ccccc12)c1sc2ccccc2c1Cl | – | 10 µM (active)
CCOC(=O)C1(Cc2cccc(OC)c2)CCN(C(C)CC(C)(C)O)CC1 (stereo not drawn) | -11% | –
COc1ccc(C(=O)OCC(=O)Nc2ccc3[nH]c(=O)[nH]c3c2)c(OC)c1OC | -8.43% | –
CCn1c(=S)[nH]c2cc(S(=O)(=O)N3CCOCC3)ccc21 | 7.96% | –
Cc1cc(C(=O)Nc2ccc(C)c(S(=O)(=O)N3CCOCC3)c2)c2ccccc2n1 | – | 11.2 µM (active)
CCOc1ccc(S(=O)(=O)N2CCC(C(=O)NCC(=O)Nc3cccc(Cl)c3C)CC2)cc1 | 5.38% | –
O=[N+]([O-])c1cc(C(F)(F)F)ccc1NCCc1ccncc1 | -0.741% | –
c1ccc(CSCCc2ccncc2)cc1 | -1.66% | –
